Assay [1] in a line: compounds binding Alexa647 anti-His antibody – biochemical, small-molecule microarray, 635 nm fluorescence, artefact control for SMM control protein annotation, primary screen (AID 1128).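 Note: score merges feature fluorescence with signal-to-noise for each printed compound spot.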 As to conditions: higher = more signal.
Assay [2] concerns Human papillomavirus type 1a E7 protein (residues 1-88). Nature of the assay: HPV1a E7 small-molecule binders, primary screen, biochemical, small-molecule microarray, residues 1-88, 635 nm (AID 1129). As to conditions: small-molecule microarray binding, fluorescence 635 nm; higher = more signal.
Assay [3] addresses Focal adhesion kinase 1 (Homo sapiens) (UniProt Q05397). Nature of the assay: PTK2 protein binding on printed compound slides – biochemical, small-molecule microarray, 635/667 nm fluorescence, BSA, DTT, primary screen (AID 1130).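 Note: composite of spot emission at 667 nm and signal to noise over triplicate slides.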 As to conditions: 635 nm fluorescence, higher = more signal.
For assay [4], the system named is Fibrinogen (Alexa647-labelled). Nature of the assay: Alexa647-fibrinogen binding to printed small molecules – biochemical, small-molecule microarray, 635/667 nm fluorescence, artefact control for SMM control-protein annotation, profiling panel (AID 1131).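 Note: z-score merges 667 nm fluorescence with per-spot signal-to-noise over triplicate slides.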 As to conditions: fibrinogen-A647 binding fluorescence, higher = more signal.
In assay [5] the target is Follistatin (Homo sapiens) (UniProt P19883). Nature of the assay: FST protein binding to printed compounds – biochemical, small-molecule microarray, 635/667 nm fluorescence, primary screen (AID 1132). To be noted: 635 nm fluorescence, higher = more signal.
Follistatin (Homo sapiens), sequence (P19883 whole entry, looked up): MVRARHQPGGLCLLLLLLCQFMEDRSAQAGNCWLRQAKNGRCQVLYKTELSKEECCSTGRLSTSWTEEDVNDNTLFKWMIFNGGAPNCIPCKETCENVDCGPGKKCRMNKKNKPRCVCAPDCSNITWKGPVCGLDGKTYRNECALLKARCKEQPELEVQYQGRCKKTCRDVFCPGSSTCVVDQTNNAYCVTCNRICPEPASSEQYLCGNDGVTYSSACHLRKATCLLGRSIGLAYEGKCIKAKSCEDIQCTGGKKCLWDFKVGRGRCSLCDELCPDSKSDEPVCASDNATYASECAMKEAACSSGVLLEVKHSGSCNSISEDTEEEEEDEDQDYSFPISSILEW
Assay [6] concerns the target Fibroblast growth factor 2 (Homo sapiens) (UniProt P09038). The assay is described as follows: basic fibroblast growth factor binding to printed compounds – biochemical, small-molecule microarray, 635/667 nm fluorescence, primary screen (AID 1133). To be noted: FGF2, fluorescence 635/667, higher = more signal.
Assay [7] can be described thus: JC-1 mitochondrial potential readout, lung cancer cells – cell-based, A549, JC-1 fluorescence, basal, 24 h, 100 nL, profiling panel (AID 1138).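 Note: A549 lung adenocarcinoma cells under basal conditions with no added stimulus; test concentration not given here.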 To be noted: higher = more signal.
The next assay concerns Lefty1. Nature of the assay: Lefty1 protein binding to printed compounds – biochemical, small-molecule microarray, 635/667 nm fluorescence, primary screen (AID 1139). As to conditions: fluorescence 635/667, higher = more signal.
Assay [8] relates to wheat germ agglutinin (Triticum aestivum), Alexa647-labelled. The assay is described as follows: Alexa647-WGA lectin binding to printed small molecules – biochemical, small-molecule microarray, 635/667 nm fluorescence, artefact control for SMM control-protein annotation, profiling panel (AID 1140).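 Note: score merges 667 nm feature emission with signal to noise over triplicate slides.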 To be noted: WGA-A647 binding, 635 nm fluorescence, higher = more signal.
Assay [9] deals with Luciferin 4-monooxygenase (Photinus pyralis) (UniProt P08659). The assay is described as follows: inhibition of purified Photinus pyralis luciferase – biochemical, luminescence, purified enzyme, 2006 set, primary screen (AID 1141).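 Note: cell-free assay with purified firefly luciferase at 100 ng per well in PBS; test concentration not given here.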 To be noted: purified firefly luciferase, SteadyGlo luminescence, 30 min; higher = more signal, called active from +8 up or from −8 down.
Luciferin 4-monooxygenase (Photinus pyralis), sequence (P08659 whole entry, looked up): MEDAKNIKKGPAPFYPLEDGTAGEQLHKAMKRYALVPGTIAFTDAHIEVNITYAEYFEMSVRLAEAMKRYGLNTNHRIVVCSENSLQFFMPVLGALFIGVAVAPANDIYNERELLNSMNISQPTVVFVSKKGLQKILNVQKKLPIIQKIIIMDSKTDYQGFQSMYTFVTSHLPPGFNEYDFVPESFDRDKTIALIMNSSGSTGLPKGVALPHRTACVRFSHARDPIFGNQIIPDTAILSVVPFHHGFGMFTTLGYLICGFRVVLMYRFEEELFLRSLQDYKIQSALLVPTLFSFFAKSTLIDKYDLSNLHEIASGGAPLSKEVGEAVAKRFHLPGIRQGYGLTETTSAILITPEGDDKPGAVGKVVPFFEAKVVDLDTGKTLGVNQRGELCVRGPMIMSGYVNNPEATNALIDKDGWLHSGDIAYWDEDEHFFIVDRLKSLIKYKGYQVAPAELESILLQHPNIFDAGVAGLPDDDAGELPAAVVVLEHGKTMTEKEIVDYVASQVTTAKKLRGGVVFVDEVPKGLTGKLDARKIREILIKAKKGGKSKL
Assay [10] has as its system Wnt5a (protein binding on small-molecule microarray). The assay is described as follows: small molecules binding Wnt5a protein – biophysical, small-molecule microarray, 635/667 nm fluorescence, primary screen (AID 1142).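 Note: fluorescence read at 667 nm with signal to noise per printed feature.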 As to conditions: 635 nm fluorescence, higher = more signal.
Assay [11] in a line: ATP-based viability of Huh7 replicon cells – cell-based, CellTiter-Glo luminescence, basal, 48 h, cytotoxicity control for HCV replication inhibitor project, primary screen (AID 1143).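 Note: Huh7 hepatoma cells carrying a hepatitis C replication reporter with no stimulus; test concentration not given here.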 To be noted: higher = more signal, called active from +8 up or from −8 down.
The nature of assay [12]: Pseudomonas biofilm growth suppression – PAO1 strain, BacTiter-Glo luminescence, LB-PBS, primary screen (AID 1144). To be noted: P. aeruginosa PAO1 biofilm, 12 h, higher = more signal.
The nature of assay [13]: basal CRE-LacZ reporter activity in PC12 – cell-based, unstimulated, primary screen (AID 1145). To be noted: no forskolin, luminescence, 4.5 h, higher = more signal, called active from +8 up or from −8 down.
Assay [14] is described as follows: forskolin-driven CRE-LacZ activity in PC12 – cell-based, CRE-LacZ reporter, forskolin-stimulated, primary screen (AID 1146).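 Note: PC12 cells with 6xCRE LacZ reporter stimulated by forskolin 10 µM; beta-galactosidase reporter signal reflecting CREB driven transcription.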 To be noted: luminescence, 4.5 h, higher = more signal, called active from +8 up or from −8 down.
Assay [15] deals with Streptavidin (Streptomyces avidinii) (UniProt P22629). Nature of the assay: compounds binding control protein streptavidin – biophysical, small-molecule microarray, 635/667 nm fluorescence, artefact control for SMM compound annotation, primary screen (AID 1147).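 Note: signal reflects streptavidin binding to arrayed compounds as a control protein.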 As to conditions: higher = more signal.
Streptavidin (Streptomyces avidinii), sequence (P22629 whole entry, looked up): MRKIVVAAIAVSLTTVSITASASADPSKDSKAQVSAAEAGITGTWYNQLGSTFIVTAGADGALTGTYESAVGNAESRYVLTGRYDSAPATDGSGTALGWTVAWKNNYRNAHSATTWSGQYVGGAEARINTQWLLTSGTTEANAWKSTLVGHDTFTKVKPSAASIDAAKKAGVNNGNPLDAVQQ
Assay [16] is described as follows: probe aInhba binding on compound microarray – biochemical, small-molecule microarray, 635/667 nm fluorescence, primary screen (AID 1148).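 Note: score merges 667nm spot fluorescence with signal-to-noise for antibody binding to printed compounds.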 As to conditions: higher = more signal.
In assay [17] the target is Torsin-1A (Homo sapiens) (UniProt O14656). Nature of the assay: TOR1A wild-type binding on microarray – cell lysate, small-molecule microarray, lysate, 635/667 nm, primary screen (AID 1149). As to conditions: COS7 hTOR1A-WT lysate, 635 nm fluorescence, higher = more signal.
Torsin-1A (Homo sapiens), sequence (O14656 whole entry, looked up): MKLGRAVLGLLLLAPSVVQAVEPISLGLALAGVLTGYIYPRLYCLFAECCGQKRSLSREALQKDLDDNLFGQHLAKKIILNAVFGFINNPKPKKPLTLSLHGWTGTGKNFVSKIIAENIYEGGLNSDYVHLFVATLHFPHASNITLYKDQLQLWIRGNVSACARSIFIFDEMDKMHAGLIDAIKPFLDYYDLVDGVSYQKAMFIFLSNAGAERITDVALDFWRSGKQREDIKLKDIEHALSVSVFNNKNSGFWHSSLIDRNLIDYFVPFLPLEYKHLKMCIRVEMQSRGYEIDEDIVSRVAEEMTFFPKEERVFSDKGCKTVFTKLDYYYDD
Assay [18] shares this target. The assay is described as follows: torsin A mutant lysate binding on microarrays – cell lysate, small-molecule microarray, COS7 lysate, 635/667 nm fluorescence, primary screen (AID 1150).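 Note: score pools 667 nm emission and signal to noise measuring lysate protein binding.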 As to conditions: COS7 hTOR1A mutant lysate, 635 nm fluorescence, higher = more signal.
The subject of assay [19] is Sonic hedgehog protein (Shh). The assay is described as follows: Sonic hedgehog microarray binding compounds – biochemical, small-molecule microarray, 635/667 nm fluorescence, primary screen (AID 1151).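 Note: Shh protein binding to compounds spotted on small-molecule microarray slides; score combines spot fluorescence intensity with signal-to-noise across triplicate slides.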 As to conditions: 635 nm fluorescence, higher = more signal.

Values joined by “and” are separate entries in the source; they are usually repeats but may differ in a detail not shown here. Equal values may be shown once. Active and inactive are the calls of the source. Unless noted, the rule behind the calls is not given here.

Focal adhesion kinase 1 (Homo sapiens), sequence (Q05397 whole entry, looked up): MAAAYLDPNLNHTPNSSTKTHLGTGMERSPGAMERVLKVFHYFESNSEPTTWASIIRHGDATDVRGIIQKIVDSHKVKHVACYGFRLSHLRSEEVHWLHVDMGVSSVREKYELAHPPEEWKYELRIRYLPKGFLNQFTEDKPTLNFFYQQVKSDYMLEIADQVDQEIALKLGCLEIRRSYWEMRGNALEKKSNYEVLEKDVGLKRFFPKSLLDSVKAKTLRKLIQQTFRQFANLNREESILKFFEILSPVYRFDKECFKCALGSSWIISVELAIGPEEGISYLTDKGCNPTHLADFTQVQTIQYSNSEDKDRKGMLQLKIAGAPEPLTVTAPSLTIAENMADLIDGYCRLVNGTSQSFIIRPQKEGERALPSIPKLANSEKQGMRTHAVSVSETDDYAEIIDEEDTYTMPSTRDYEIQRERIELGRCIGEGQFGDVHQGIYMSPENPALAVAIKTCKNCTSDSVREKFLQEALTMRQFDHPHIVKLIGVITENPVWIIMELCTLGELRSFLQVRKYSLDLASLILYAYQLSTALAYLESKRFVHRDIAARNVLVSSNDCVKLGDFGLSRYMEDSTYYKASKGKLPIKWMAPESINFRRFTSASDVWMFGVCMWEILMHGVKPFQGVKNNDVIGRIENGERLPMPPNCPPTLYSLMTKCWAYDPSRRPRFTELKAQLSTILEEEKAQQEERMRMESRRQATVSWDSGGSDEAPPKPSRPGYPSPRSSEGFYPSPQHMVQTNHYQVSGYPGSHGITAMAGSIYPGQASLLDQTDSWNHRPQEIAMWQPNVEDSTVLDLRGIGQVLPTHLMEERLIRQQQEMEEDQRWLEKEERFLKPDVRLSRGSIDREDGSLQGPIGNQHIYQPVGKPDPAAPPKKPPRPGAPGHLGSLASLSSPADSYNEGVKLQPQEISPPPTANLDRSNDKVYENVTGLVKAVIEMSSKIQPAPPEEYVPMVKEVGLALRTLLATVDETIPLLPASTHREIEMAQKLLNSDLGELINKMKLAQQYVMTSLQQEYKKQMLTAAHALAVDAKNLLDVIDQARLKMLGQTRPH
Fibroblast growth factor 2 (Homo sapiens), sequence (P09038 whole entry, looked up): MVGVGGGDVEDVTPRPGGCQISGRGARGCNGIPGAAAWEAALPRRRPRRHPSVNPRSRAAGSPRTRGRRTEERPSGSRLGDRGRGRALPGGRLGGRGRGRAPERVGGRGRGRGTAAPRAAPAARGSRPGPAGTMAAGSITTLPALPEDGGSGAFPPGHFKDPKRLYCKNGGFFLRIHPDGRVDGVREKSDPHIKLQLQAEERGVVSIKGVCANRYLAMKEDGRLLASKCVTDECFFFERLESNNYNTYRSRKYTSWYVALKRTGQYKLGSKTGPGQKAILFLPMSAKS

Consider `Cc1cc2c(nc1C)CCCN2CC(C)ON=C[C@@H](C)[C@H](OCc1ccccc1)C(C)C` (stereo not given in full), for which the composite z-score in assay [1] is -0.265; in [2], -1.26; in assay [3], 0.252; in assay [4], -0.709; in assay [5] it was 0.141; in assay [6], -0.0657. Further, the composite z-score with Lefty1 was 0.254; in assay [8], -0.911; in [10], -0.0264; in assay [15] it was -0.254; in [16], -0.016; in the assay with Torsin-1A (Homo sapiens) [17], -0.209. Moreover, the composite z-score is 0.22 with Torsin-1A (Homo sapiens) [18] and 0.513 in assay [19]. Also, the z-score in assay [7] was -0.7; in [9] it was 0.765 (inactive); in [11] it was 0.615 (inactive); in assay [12], 0.461 (inactive); in assay [13], 0.248 (inactive); in assay [14] it was 0.317 (inactive).
In the case of `CC(C)OC(=O)C=C1C[C@@H](c2cccc(C(F)(F)F)c2)O[C@@H](c2cccc(C(F)(F)F)c2)O1`, the composite z-score was 0.143 and 0.877 in [1]; 1.17 and 0.699 in assay [2]; 0.805 and 0.224 in assay [3]; 0.795 and 0.302 in assay [4]; -0.618 and -1.57 in [5]; -0.496 and -0.841 in assay [6]. Moreover, the composite z-score in the assay on Lefty1 was -0.392 and -0.925; in [8], 0.627 and 0.443; in assay [10], 0.0895 and -0.51; in assay [15], 0.0863 and 0.0717; in assay [16], -0.0313 and -0.2; with Torsin-1A (Homo sapiens) [17], 0.704 and 2.6. Also, the composite z-score in the assay with Torsin-1A (Homo sapiens) [18] was 1.17 and 0.366; in assay [19] it was -0.0088 and -0.758. Also, the z-score was 1.52 and 2.59 in assay [7]; -0.864 (inactive) and 0.747 (inactive) in assay [9]; -0.53 (inactive) and -2.72 (inactive) in assay [11]; -0.539 (inactive) and 0.216 (inactive) in [12]; -0.284 (inactive) and 0.379 (inactive) in assay [13]; -0.126 (inactive) and 1.11 (inactive) in [14].
As for `CCOC(=O)[C@H](CC(C)C)NC(=O)CCC1CC(OC(=O)NCc2cccc3ccccc23)CC2(CCCC(COC(=O)NCc3ccccc3)O2)O1` (stereo not given in full), the composite z-score is 0.223 in [1]; -0.439 in assay [2]; -0.159 in [3]; -1.97 in assay [4]; -0.126 in [5]; -0.105 in [6]. For the same compound, the composite z-score with Lefty1 is 0.275; in assay [8], -0.0551; in assay [10], -0.147; in assay [15], -0.339; in [16], 0.0038; in the assay with Torsin-1A (Homo sapiens) [17] it was -1.07. In addition, the composite z-score with Torsin-1A (Homo sapiens) [18] was -0.964; in assay [19], -0.0293. Besides, the z-score in assay [7] is 0.629; in [9], 0.529 (inactive); in [11] it was -0.649 (inactive); in assay [12], -0.583 (inactive); in [13] it was 0.286 (inactive); in assay [14], 1.5 (inactive).
`CCN1C(=O)[C@H]2[C@H]3[C@H](O)[C@H](O)CC(=NNC(=O)OCc4ccc(OC)cc4)[C@H]3CC[C@H]2C1=O`: the composite z-score was 0.0442 in [1]; 0.0241 in assay [2]; 0.0983 in assay [3]; 0.171 in assay [4]; -0.699 in [5]; -0.623 in assay [6]. Besides, the composite z-score in the assay on Lefty1 was 0.107; in assay [8], 0.77; in [10], 0.153; in assay [15] it was 0.398; in assay [16], 0.124; in the assay with Torsin-1A (Homo sapiens) [17] it was 0.275. For the same compound, the composite z-score is -0.023 in the assay with Torsin-1A (Homo sapiens) [18] and -0.121 in assay [19]. The z-score in assay [7] is 0.647; in assay [9], -0.716 (inactive); in assay [11], -0.0769 (inactive); in [12], 0.619 (inactive); in assay [13], 0.344 (inactive); in [14] it was -0.287 (inactive).
For `CCC[C@@H]1C[C@@]1(CCC)[C@@H](NC(=O)c1ccc(-c2ccccc2)cc1)c1cccc(Cl)c1`, the composite z-score in assay [1] was -0.844 and 1.8; in assay [2], -0.817 and 0.53; in assay [3] it was 0.589 and 0.541; in assay [4], -0.427 and 0.367; in assay [5] it was -0.0957 and 0.115; in [6], -0.817 and -0.244. Also, the composite z-score in the assay on Lefty1 is -0.16 and -0.268; in assay [8] it was -0.463 and 0.469; in assay [10] it was 0.585 and -0.0434; in assay [15], -0.475 and 0.378; in assay [16], 1.13 and -0.0011; with Torsin-1A (Homo sapiens) [17] it was 0.286 and -0.411. Also, the composite z-score with Torsin-1A (Homo sapiens) [18] was 0.322 and 0.104; in [19], -0.032 and -0.684. Besides, the z-score is 0.122 and 1.45 in assay [7]; 1.01 (inactive) and 1.76 (inactive) in assay [9]; -2.34 (inactive) and -1.18 (inactive) in assay [11]; -0.439 (inactive) and -0.623 (inactive) in assay [12]; 0.394 (inactive) and -0.568 (inactive) in assay [13]; 0.0069 (inactive) and -0.151 (inactive) in assay [14].

These data come from PubChem BioAssay.
